Assay results: article PMC9574860, “Chemical Toolkit for PARK7: Potent, Selective, and High-Throughput” (Journal of Medicinal Chemistry, 2022)
Out of some 7,900 compounds screened, about 400 (5.1%) showed an effect of 50% or more. For the sample, strong results were picked, then their nearest neighbours and some compounds at random.

Molecular target: Parkinson's disease protein 7 (PARK7/DJ1) (human, UniProt Q99497)
Assay: primary screen, percent inhibition; read as competition with a fluorescent probe by fluorescence polarization; higher = more effect of the substance
Conditions: 100 µM
Experimental: The screen was conducted using the conditions as described above in 1536-well plates (Corning 3724) with a reaction volume of 8 μL per well. The compound library containing 7887 covalent fragments was purchased at Enamine Ltd. and received as 100 mM DMSO stocks in 384 well LDV Echo plates (Labcyte LP-0200). Stock solutions of 0.26 μM PARK7 and 80 nM JYQ-107 were prepared. Using a Labcyte Echo550 acoustic dispenser, 8 nL of the DMSO stock solution of the library compounds was transferred from the source plates into the empty 1536-well screening plates to obtain a 100 μM final compound concentration. Next, PARK7 (6 μL, final concentration 0.2 μM) was dispensed using a Biotek MultiflowFX liquid dispenser and incubated for 2 h, followed by dispensing the probe JYQ-107 (2 μL, final concentration 20 nM). After 2 h incubation, the FP signal was recorded on a BMG Labtech PHERAstar plate reader (λex/em 480/520 nm). The relative loss of FP signal compared with reference controls was used to calculate the remaining enzyme activity.

Parkinson's disease protein 7 (PARK7/DJ1), sequence (Q99497 whole entry, looked up): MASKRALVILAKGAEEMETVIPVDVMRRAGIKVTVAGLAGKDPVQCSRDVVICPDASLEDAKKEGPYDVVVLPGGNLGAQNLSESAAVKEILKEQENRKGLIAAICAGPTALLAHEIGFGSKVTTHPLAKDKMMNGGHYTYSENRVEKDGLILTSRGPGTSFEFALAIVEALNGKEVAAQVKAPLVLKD

Row | Structure (SMILES) | Inhibition % [%]
1 | O=C(c1ccccc1)N1CCCC(S(=O)(=O)F)C1 (stereo not shown) | 32.4
2 | O=C1OCCC1N1CC=C(c2c[nH]c3ccccc23)CC1 (stereo not shown) | 4.4
3 | O=C(CCl)Nc1ccc2c(c1)OCCO2 | 55
4 | CC(C)c1ccccc1OCC1CO1 (stereo not shown) | -4.39
5 | O=c1cnc2ccccc2n1CCS(=O)(=O)F | 13.8
6 | Cc1nc(C=CC(=O)N2CCc3sccc3C2)cs1 | 4.01
7 | C=CC(=O)NCC1CCCc2sc(C)nc21 (stereo not shown) | 5.16
8 | CC1=NOC(=O)C1CC(=O)O (stereo not shown) | 99
9 | C#CC(=O)Nc1ccc(CC(=O)O)cc1 | 0.397
10 | CC1CCC(N(C(=O)CCl)C2CC2)CC1 (stereo not shown) | 74.1
11 | Cc1ccc2oc(C#N)nc2c1 | 9.34
12 | CN(C)C(=O)Sc1cnc2nccn2c1 | 3.18
13 | CN(C)C(=O)Oc1ccc2c(c1)OCO2 | -4.08
14 | Cn1cc(S(=O)(=O)Oc2cnc3ccccc3c2)cn1 | 6.55
15 | Cl.O=C(CCl)c1csc(N2CCCCC2)n1 | 2.02
16 | C=CC(=O)N1CCC(NC(C)=O)(c2nc(C)cs2)C1 (stereo not shown) | 5.8
17 | O=S(=O)(F)CCCS(=O)(=O)Nc1ccc(F)cn1 | 77.2
18 | O=C(CCl)Nc1ccc(OCc2ccccc2)cc1 | 28.9
19 | Cc1nnc(CN(C#N)c2ccc(F)c(Cl)c2)o1 | 5.26
20 | O=C(CCl)NC(=O)Nc1ccccc1F | -2.13
21 | Cc1cc2ncn(CC3CO3)c2cc1C (stereo not shown) | 20.8
22 | COc1ccc(CS)c(OC)c1 | 5.78
23 | Cc1nn(C)c(Cl)c1C=CC(=O)N1CCNC(C)C1.Cl (stereo not shown) | 11
24 | Cn1c(=O)oc2cc(C(=O)CCl)ccc21 | 0.517
25 | C=CC(=O)NC(NC(=O)C=C)c1ccccc1 | 11.8
26 | O=C(CCl)c1ccc2[nH]c(=O)oc2c1 | 2.68

Row | Structure (SMILES) | Inhibition % [%]
27 | CNC1CCCN(C(=O)C=Cc2cncc(F)c2)C1 (stereo not shown) | 29.3
28 | C=CC(=O)N1CCOCC1c1cccn1C (stereo not shown) | 7.42
29 | O=C(CCl)Nc1ccc(F)c(F)c1F | 32.8
30 | CCCC(=O)NC1CCCN(c2ccc(C#N)nc2)C1 (stereo not shown) | 5.26
31 | O=C(CCl)NCc1cccc(NC(=O)C2CC2)c1 | 11.4
32 | CCOC(=O)N1CCN(C(=O)CCl)CC1 | 67.8
33 | CC(C)CN1CCN(c2ccc(C#N)nc2)C(C)C1=O (stereo not shown) | 5.84
34 | N#CC1(CCCl)CCCCC1 | 3.15
35 | O=C(CC1SC(=O)NC1=O)Nc1ccccc1 (stereo not shown) | 82.7
36 | COc1cc(C)c(C)cc1S(=O)(=O)n1cnc(C)c1 | 6.69
37 | O=C(CCl)Nc1ccc2c(c1)OCO2 | 46.5
38 | C=CC(=O)NC1COc2c(C)cccc2C1 (stereo not shown) | 10.9
39 | CC1CC1C(=O)N1CCCCC1CCS(=O)(=O)F (stereo not shown) | 57.7
40 | CN(C)CCCn1c(S)nc2ccccc2c1=O | 5.79
41 | Cc1ccc(NC(=O)CCl)cc1I | 81.5
42 | CC1CC(Sc2nncn2-c2ccccc2F)C(=O)O1 (stereo not shown) | 0.0122
43 | O=C(CCl)Nc1cccc(NC(=O)c2ccccc2)c1 | 7.84
44 | COC(=O)c1ccccc1N(C)C(=O)CCl | 6.59
45 | CS(=O)(=O)n1cnc2ccccc21 | 11.4
46 | Cc1ccc(CN(C)C(=O)Cn2cnc(C#N)n2)c(C)c1 | 3.86
47 | C=CC(=O)NC1CCCC1C(=O)NC (stereo not shown) | 9
48 | O=C(CCl)N1CCNC1=O | 78
49 | CS(=O)(=O)c1ccc(CNC(=O)CCl)cc1 | 10.2
50 | O=C1Cc2cc(C(=O)CCl)ccc2N1 | 81.4
51 | CC1CC(N2CCC(O)CC2)C(=O)O1 (stereo not shown) | 5.67
52 | Cc1csc(NC(=O)CCl)n1 | -1.74

Row | Structure (SMILES) | Inhibition % [%]
53 | O=C(CCl)N(C1CC1)C1CCS(=O)(=O)C1 (stereo not shown) | 5.73
54 | C=CC(=O)Nc1cc(CC(C)(C)C)nn1C | 8.54
55 | O=C(C1CCOCC1)N1CCCCC1CCS(=O)(=O)F (stereo not shown) | 82.4
56 | C=CC(=O)N(C)C1CCCc2cccnc21 (stereo not shown) | 7.75
57 | C=CS(=O)(=O)Nc1ccccc1 | 6.78
58 | CN(c1ccc(C(=O)CCl)cc1)S(C)(=O)=O | 94.3
59 | Cn1ccc(NS(=O)(=O)C=Cc2ccccc2)n1 | 11.1
60 | O=C(CCl)N(c1ccccc1)C1CCS(=O)(=O)C1 (stereo not shown) | 5.5
61 | O=C1CN=C(S)N1c1ccccc1Cl | 5.52
62 | N#Cc1ccc(Cl)c(Cl)n1 | 5.12
63 | N#Cc1ccnc(S)c1 | 67
64 | COc1ccc(S(=O)(=O)n2ccc(C)n2)cc1 | 7.42
65 | CN(Cc1ccco1)c1ccc(C#N)nc1 | 25.1
66 | CN(C)C=C(C#N)c1ccccn1 | 19.1
67 | O=S(=O)(F)c1ccc(S(=O)(=O)Nc2ncccc2Cl)cc1 | 32.9
68 | CC(C#N)NS(=O)(=O)c1ccc(S(=O)(=O)F)cc1 (stereo not shown) | 23.5
69 | O=C(CCl)NNC(=O)c1cccs1 | 7.74
70 | Cc1cc(NC(=O)CCl)n(-c2ccccc2)n1 | 29.6
71 | CN(c1ccn(C)n1)S(=O)(=O)c1ccccc1S(=O)(=O)F | 97.9
72 | CCCNC(=O)C(C#N)=Cc1oc(C)nc1C | 19.4
73 | N#Cc1ccn(-c2ccccc2)n1 | 6.25
74 | CC(=O)NCCc1ccc(C(=O)CCl)s1 | 90.4
75 | C=CC(=O)N1CCCC(NC(C)=O)C1 (stereo not shown) | 8.6
76 | Cc1ccc(NC(=O)CCl)cc1F | 48.3
77 | O=C(CCl)NCc1ccc(N2CCCC2)cc1 | 0.611
78 | CC1CN(C(=O)C=Cc2ccnn2C)CC(C)N1.Cl (stereo not shown) | 14.8

Row | Structure (SMILES) | Inhibition % [%]
79 | Cl.NCc1cc(=O)[nH]c(S)n1 | 27.5
80 | C=CC(=O)NC1(C)CCC(C)CC1 (stereo not shown) | 29.1
81 | Cc1ccc([N+](=O)[O-])cc1NC(=O)CCl | 18.4
82 | O=C(N1CCc2[nH]c3ccc(F)cc3c2C1)n1ccnc1 | 36.3
83 | FC(F)(F)c1ccc(S)nn1 | 25.5
84 | O=c1c2sccc2nc(S)n1CCCN1CCOCC1 | 1.46
85 | Cc1noc(C)c1C(=O)CCl | 13.5
86 | CCC1(C)NC(=O)N(NC(=O)CCl)C1=O (stereo not shown) | 9.56
87 | Cn1ccc(NS(=O)(=O)c2cccc(S(=O)(=O)F)c2)n1 | 97.7
88 | Cl.ClCCc1nc2ccccc2[nH]1 | 3.05
89 | O=C(CCl)Nc1ccc(-c2ccccc2)cc1 | 4.3
90 | COc1cc(C)c(C(C)NC(=O)CCl)cc1OC (stereo not shown) | 3.84
91 | O=C(CCl)N(Cc1ccco1)CC(F)(F)F | 11.9
92 | O=c1[nH]c(-c2cccs2)no1 | 3.67
93 | N#Cc1nc(C2CC2)oc1N1CCN(C(=O)C2CC2)CC1 | 5.36
94 | C=CC(=O)N1C[C@H](F)C[C@H]1C(N)=O | 11.6
95 | C=CC(=O)N1C[C@]2(C)COC[C@]2(C)C1 | 9.62
96 | C=CC(=O)N1CC(Cc2cccc(C)c2)C1 | 6.59
97 | CC1(C)OB(c2ccc3cc(N)ccc3c2)OC1(C)C | 87.8
98 | CC1(C)OB(c2cc(-c3ccccc3)co2)OC1(C)C | 85.9
99 | CC1CC(n2cnc3c2c(=O)n(C)c(=O)n3C)C(=O)O1 (stereo not shown) | 8.16
100 | CNC(=O)Oc1noc(C)c1C | 84.8
101 | COC(=O)C1CC(S(=O)(=O)F)CN1C(=O)C1CCOCC1 (stereo not shown) | 9.64
102 | O=C(CCl)NCC#Cc1cccc(C(F)(F)F)c1 | 6.88
103 | O=c1onc(-c2cccnc2)n1Cc1cc(F)cc(F)c1 | 16.6
104 | CN(CC(=O)Nc1c(Cl)cccc1Cl)C(=O)CCl | 7.36

Row | Structure (SMILES) | Inhibition % [%]
105 | Cn1ccc(NS(=O)(=O)C=Cc2ccc(Cl)cc2)n1 | 11.2
106 | Cc1cc(NS(=O)(=O)C2=CCCCC2)c[nH]c1=O | 48.5
107 | Cc1ccccc1OCC1CO1 (stereo not shown) | 13.4
108 | O=C(Cc1ccc(S(=O)(=O)F)cc1)NC1CCCC1 | 2.81
109 | O=c1onc(-c2cccnc2)n1C1C=CCCC1 (stereo not shown) | 54.8
110 | N#Cc1cc(Cl)nc(C2CC2)n1 | 4.67
111 | C=C(Cl)CSc1nc(N)cc(N)n1 | 18.5
112 | Cc1cc(C(=O)CCl)c(C)n1-c1ncn[nH]1 | 60
113 | O=C(N1CCc2[nH]c3ccccc3c2C1)n1ccnc1 | 52.4
114 | O=C(CCl)N1CCc2[nH]c3ccccc3c2C1 | -3.49
115 | Cc1cc(C(=O)CCl)c(C)n1Cc1ccco1 | 54.9
116 | CN(Cc1cccs1)C(=O)CCl | 36.6
117 | Cn1cc(C(=O)CCl)nn1 | 3.33
118 | O=C(c1ccccc1)N1CCC(CCl)C1 (stereo not shown) | 2.86
119 | C=CC(=O)N1CCCC(c2ccc(F)c(F)c2)C1 (stereo not shown) | 9.29
120 | O=C(CCl)N1CC=C(c2c[nH]c3ccccc23)CC1 | 51.5
121 | Cc1cc(C=C(C#N)C(=O)O)c(C)n1CC1CCCO1 (stereo not shown) | 11.7
122 | O=C(NNS(=O)(=O)c1ccc(S(=O)(=O)F)cc1)C1CCC1 | 10.2
123 | C=CC(=O)N1CCN(C)c2cc(F)ccc21 | 14.6
124 | O=c1c2ccccc2nc(S)n1CCS | 7.43
125 | CS(=O)(=O)c1cccnc1C#N | 5.26
126 | CCc1ccc(B2OC(C)(C)C(C)(C)O2)n1C(=O)OC(C)(C)C | 5.89
127 | CC(C)NC(=O)C(C#N)=Cc1cccc(O)c1 | 19.6
